Measurements as given in PubChem BioAssay.
Entries with a potency or affinity are not part of this list. The source made the active and inactive calls. The limit is not given here; nearly all actives have IC50 up to about 0.91 µM.

These compounds were tested against Calcium-dependent protein kinase 4 (Plasmodium falciparum (isolate 3D7)) (UniProt Q8IBS5) (assay: PfCDPK4 kinase inhibitors, biochemical, TCAMS library (AID 1159588)). Details: recombinant PfCDPK4, Kinase-Glo ATP depletion luminescence.
Chain of Calcium-dependent protein kinase 4 (Plasmodium falciparum (isolate 3D7)) (Q8IBS5 whole entry, looked up): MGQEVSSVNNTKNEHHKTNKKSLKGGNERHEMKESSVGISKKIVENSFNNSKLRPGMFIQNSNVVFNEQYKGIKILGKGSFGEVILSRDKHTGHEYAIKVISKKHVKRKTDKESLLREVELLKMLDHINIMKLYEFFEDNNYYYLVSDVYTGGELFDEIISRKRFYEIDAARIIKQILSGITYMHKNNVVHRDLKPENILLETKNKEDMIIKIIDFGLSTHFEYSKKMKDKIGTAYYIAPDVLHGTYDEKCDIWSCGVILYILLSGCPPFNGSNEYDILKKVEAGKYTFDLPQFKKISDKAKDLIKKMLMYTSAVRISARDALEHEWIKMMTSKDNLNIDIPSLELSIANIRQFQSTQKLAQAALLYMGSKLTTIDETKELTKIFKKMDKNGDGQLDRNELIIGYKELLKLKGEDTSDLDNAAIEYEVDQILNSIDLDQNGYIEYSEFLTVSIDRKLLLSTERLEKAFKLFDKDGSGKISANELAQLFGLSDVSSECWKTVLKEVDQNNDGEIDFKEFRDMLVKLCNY
For `CCN1CCN(c2ccc(Nc3ccnc4ccc(Br)cc34)cc2)CC1`, the outcome was “inactive”. With `O=C(NCC1Cc2cc(Oc3ccccc3)ccc2O1)c1ccc([N+](=O)[O-])o1` (stereo not given) the outcome was “inactive”. `CCN(CC)CCN(Cc1ccc(-c2ccc(C(F)(F)F)cc2)cc1)C(=O)c1ccc(-c2ccc(NC(=O)OC)cc2C)cc1` was tested, and the outcome was “inactive”. With `COc1ccc(CNCCc2cccs2)cc1-c1cccc(S(=O)(=O)NCCN2CCCC2)c1` the outcome was “inactive”. `O=C(Nc1ccc(-c2cccc(-c3nc4ccc(C(F)(F)F)cc4[nH]3)c2)cc1)Nc1ccc(Cl)c(Cl)c1` was tested, and the outcome was “inactive”. For `CCN(CC)CCN(Cc1ccc(-c2ccc(C(F)(F)F)cc2)cc1)C(=O)Cn1c(CCC2CCCCC2)nc(=O)c2ccccc21`, the outcome was “inactive”. In the case of `CC(Oc1ccc(NC(=O)c2cccs2)cc1)C(=O)c1ccc(Cl)cc1` (stereo not given), the outcome is reported as “inactive”. In the case of `CC(=O)Nc1ccc(C(=O)Nc2ccc(-c3cccc(-c4nc5c(C)cccc5[nH]4)c3)cc2)cn1`, the outcome is reported as “inactive”. With `COc1ccc(-c2ccc(CNC(=O)c3ccc(C#N)cc3)c(F)c2)cc1CN1CCCN(C)CC1` the outcome was “inactive”. For `CC1CN(C(=O)c2sc3ccccc3c2Cl)CC(C)O1` (stereo not given), the outcome was “inactive”. `COc1ccc2nccc([C@@H](O)CN3CCC(NCc4ccc(OC)c(NC(C)=O)c4)CC3)c2c1` was tested, and the outcome was “inactive”. `COc1ccc(Nc2nc(C)cc(NC3CCCC3)n2)cc1` was tested, and the outcome was “inactive”. For `COc1cc2nc(NCCc3ccccc3)nc(NCc3cc(C)no3)c2cc1OC`, the outcome was “inactive”. `c1ccc2c(C3CCN(CCCCOc4ccc5c(c4)CCN(C4CCC4)CC5)CC3)c[nH]c2c1` was tested, and the outcome was “inactive”. With `Cc1cc(N[C@@H](Cc2ccccc2)C(=O)NCCCOC(C)C)nc(NCC2CCCCC2)n1` the outcome was “inactive”. In the case of `COc1ccc(C(=O)CCC(=O)N(Cc2ccc(-c3ccc(CNCc4cccnc4)cn3)cc2)C2CCN(Cc3ccccc3)CC2)cc1F`, the outcome is reported as “inactive”. `O=[N+]([O-])c1cc2c(cc1C=NNc1nc(Nc3ccccc3)nc(Nc3ccccc3)n1)OCO2` was tested, and the outcome was “inactive”. In the case of `Cc1cccc2[nH]c(-c3cccc(-c4cccc(CN5CCN(c6ccncc6)CC5)c4)c3)nc12`, the outcome is reported as “inactive”. For `CC(C)CCn1c(Sc2ccc(C#N)c([N+](=O)[O-])c2)nnc1-c1cccc(Cl)c1`, the outcome was “inactive”. With `O=C(Nc1ccc(-c2cccc(-c3nc4ccccc4[nH]3)c2)cc1)Nc1ccc(Cl)c(Cl)c1` the outcome was “inactive”. In the case of `O=C(/C=C/c1ccc(Cl)c(Cl)c1)NCCCCCCN1CCCN(C(=O)Nc2ccc(C(F)(F)F)cc2)CC1`, the outcome is reported as “inactive”. With `O=C(N[C@@H](Cc1ccccc1)C(=O)NC1CCCc2ccccc21)c1ccc(O)c(-c2ccc(Cl)c(Cl)c2)c1` (stereo not given in full) the outcome was “inactive”. For `CN(C(=O)c1snnc1-c1ccccc1)C1CCN(CCCCCNC(=O)/C=C/c2ccc(Cl)c(Cl)c2)CC1`, the outcome was “inactive”. In the case of `CC(C)N1CCN(C(CN2CCN(CCCOc3ccccc3-c3ccccc3)CC2)c2ccc(F)cc2)CC1` (stereo not given), the outcome is reported as “inactive”. For `C=CCOC(=O)N1CCC(CNCc2cccc(-c3ccc(-c4nc5c(C)cccc5[nH]4)s3)c2)C1` (stereo not given), the outcome was “inactive”.
